Experimental data from PubChem BioAssay AID1571 (National Center for Advancing Translational Sciences (NCATS), 2009).
Results filed as inconclusive are left out. Calls of active or inactive are those of the source. The call rests on the fitted dose curve; in most records, active means well fitted curve in the direction sought with a large enough effect; inconclusive means small, poorly fitted or top-dose-only effect, or effect the other way; inactive means flat fitted curve, though single readings scatter.

Assay: Total Fluorescence Confirmation Counterscreen for Inhibitors of the Interaction of Thyroid Hormone Receptor and Steroid Receptor Coregulator 2, Fluorescein Fluoroprobe
Settings: TRbeta/SRC2-fluorescein mix, total fluorescence interference; series mostly up to 92.2 µM
Source text: NIH Molecular Libraries Probe Production Network [MLPCN] NIH Chemical Genomics Center [NCGC] MLPCN Grant: DK058080 Assay Provider: R. Kip Guy, St. Jude Children's Research Hospital NCGC Assay Overview: Thyroid receptor (TR) regulates many homeostatic processes including basal metabolism, cardiovascular function, body weight, and lipid trafficking. TR modulators are potential therapeutics for obesity and hyperlipidemias but current thyroid analogs have undesirable side effects, particularly cardiac stimulation. To identify inhibitors that specifically prevent the interaction of TR with the steroid receptor coregulator 2 (SRC2), a fluorescence polarization assay was screened (Arnold et al., 2006). This assay detects interaction of the ligand-binding domain of human TRbeta with a fluorescein labeled SRC2 peptide, corresponding to a 20 amino acid region of the nuclear receptor interaction domain. Total fluorescence (555 nm excitation and 632 nm emission) was measured to identify potential fluorescent and light absorbing compounds. Such compounds may be artifacts that interfere with the fluorescence polarization assay. This assay is a confirmation assay for AID 1479. Arnold, L. A.; Estebanez-Perpina, E.; Togashi, M.; Shelat, A.; Ocasio, C. A.; McReynolds, A. C.; Nguyen, P.; Baxter, J. D.; Fletterick, R. J.; Webb, P.; Guy, R. K. A high-throughput screening method to identify small molecule inhibitors of thyroid hormone receptor coactivator binding. Sci STKE 2006, p 13.
NCGC Assay Protocol Summary: For screening, 5 uL/well 0.6 uM TRbeta and 20 nM SRC2 Fluorescein in protein buffer (20mM Tris hydrochloride, 100mM NaCl, 10% glycerol, 1mM EDTA, 0.01% NP-40, 1mM DTT, 1uM T3 and 5% DMSO) was dispensed into black solid 1536-well plates (Grenier) using a solenoid-based dispenser. Following transfer of 23 nL compound or DMSO vehicle by a pin tool, the plates were centrifuged 15 s at 1000 RPM and incubated 5 hr at ambient temperature. The plates were read by an Envision (Perkin Elmer) to detect fluorescence polarization of SRC2 Fluorescein (480 nm excitation and 535 nm emission). Data were normalized to unbound (all components except TRbeta) and bound SRC2 Fluorescein controls. Total fluorescence (TF) was calculated as follows: TF = S + 2P where S and P are fluorescence readings in the parallel and perpendicular channels, respectively. In this assay, we provide % activity data for each concentration as well as potencies for the active compounds.

| Structure (SMILES) | outcome |
| --- | --- |
| Cc1[nH]n(-c2ccccc2)c(=O)c1C(c1ccc([N+](=O)[O-])cc1)c1c(C)[nH]n(-c2ccccc2)c1=O | inactive |
| COP(=S)(OC)Oc1ccc([N+](=O)[O-])cc1 | inactive |
| CN1CC[C@@]2(C)c3cc(O)ccc3N(C)C2O1 (stereo not given in full) | inactive |
| O=C(O)CC1OCC=C2CN3CCC45C6=CC(=O)C(=O)C([N+](=O)[O-])=C6NC4C1C2CC35 (stereo not given) | inactive |
| CCn1nc(-c2cccs2)nc2c(=O)n(C)c(=O)nc1-2 | inactive |
